Hit rate of the full screen: of about 190,000 compounds, about 1,300 (0.68%) were called active. Cut-off read from the data, not from the text of the source: active = inhibition above about 50%; inactive = the rest. Shown is part of a subset that was picked to be rich in actives.

One may read the inhibition as the change of the read-out against control, counted positive when it falls.

The target of this assay is Mannose-6-phosphate isomerase (Homo sapiens) (UniProt P34949). Put plainly: human PMI inhibitors, high substrate, primary screen, biochemical, fluorescence intensity, high mannose 6-phosphate (AID 1220). The conditions noted are these: recombinant PMI enzyme, coupled fluorescence intensity; at 20 µM; stronger effect = higher value.
Chain of Mannose-6-phosphate isomerase (Homo sapiens) (P34949 whole entry, looked up): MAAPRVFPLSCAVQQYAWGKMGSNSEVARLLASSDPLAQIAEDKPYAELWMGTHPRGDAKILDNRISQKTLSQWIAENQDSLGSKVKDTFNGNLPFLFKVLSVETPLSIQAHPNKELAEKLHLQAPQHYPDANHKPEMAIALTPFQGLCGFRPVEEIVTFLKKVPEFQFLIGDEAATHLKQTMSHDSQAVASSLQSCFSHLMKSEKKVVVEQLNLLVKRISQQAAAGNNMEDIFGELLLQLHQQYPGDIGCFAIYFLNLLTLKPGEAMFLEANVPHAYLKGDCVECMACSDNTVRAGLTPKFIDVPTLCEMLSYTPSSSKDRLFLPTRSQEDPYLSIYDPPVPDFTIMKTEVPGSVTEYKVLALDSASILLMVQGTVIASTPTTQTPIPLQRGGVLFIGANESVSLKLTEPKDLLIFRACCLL
In the case of `CCC/C=N/NC(=O)c1cc(-c2ccccc2)nc2ccccc12`, the inhibition was -2.1% (inactive).

As for `COCCn1c(Br)nc2c1c(=O)n(C)c(=O)n2C`, the inhibition is 0.3% (inactive).

On to `Cc1ccc(S(=O)(=O)Nc2nc3ccc(S(=O)(=O)N4CCCC4)cc3s2)cc1`, for which the inhibition is -22.6% (inactive).

Regarding `Oc1ccc(/C=N/NC(=S)NCCN2CCOCC2)c(O)c1`, the inhibition was -21.6% (inactive).

Take `O=[N+]([O-])c1c(NCCO)cc(N2CCN(Cc3ccc4c(c3)OCO4)CC2)c2nonc12`: the inhibition is 49.1% (inactive).

`Cc1cc(N2CCOCC2)nc2ccc(NC(=O)C3CCC(C)CC3)cc12` (centres undefined): the inhibition is 0.8% (inactive).

As to `Cc1cc(C)cc(NC(=O)C2(c3cccs3)CCOCC2)c1`, the inhibition is 3.6% (inactive).

With `CC(C)c1cc(NC(=O)c2ccccc2)cc(C(C)C)c1O`, the inhibition was 8.4% (inactive).

Take `CC(=O)Nc1ccc(/C=C(\C#N)C(=O)NC2CCCCC2)cc1`: the inhibition was 4.7% (inactive).

Turning to `COc1cccc(C(=O)Oc2c(CN3CCOCC3)cc(Cl)c3cccnc23)c1`, the inhibition is 24% (inactive).

Turning to `CC1(C)CC2CC(C)(CN2Cc2c(O)ccc3ccccc23)C1` (centres undefined), the inhibition is 66.3% (active).

In the case of `CCSc1nnc(NC(=O)CSc2nc(CC)nc3c2c(=O)n(C)c(=O)n3C)s1`, the inhibition was 6.7% (inactive).

For the compound `CC(Sc1nc(NCc2ccccc2)nc(N2CCOCC2)n1)C(=O)Nc1ccccc1` (centres undefined), the inhibition is 12.4% (inactive).

For `COc1ccc(S(=O)(=O)N=C2C=C(C)C(=O)C(C)=C2)cc1`, the inhibition is 61.5% (active).

Consider `Cc1cc(C)n(-c2nc(NCc3cccnc3)c3c4c(sc3n2)COC(C)(C)C4)n1`, for which the inhibition is 6.9% (inactive).

`COCCN=c1scc(-c2cc(OC)c(OC)c(OC)c2)n1/N=C/c1c(C)[nH]c2ccccc12`: the inhibition was 13.7% (inactive).

`COc1cc2c(cc1OC)C1=C(C#N)CN(C3CCCCC3)CN1CC2`: the inhibition is 32.8% (inactive).

With `O=[N+]([O-])c1cccc(S(=O)(=O)c2cccc([N+](=O)[O-])c2)c1`, the inhibition is -1.5% (inactive).

On to `COc1cc(/C=N/NC(=O)C(Cc2c[nH]c3ccccc23)NC(=O)OCC(C)C)cc([N+](=O)[O-])c1OCc1ccccc1` (centres undefined), for which the inhibition was 53.6% (active).

`CC(=O)n1cc([C@@H]2C=C(C(=O)NCc3ccccc3)O[C@H](OCCCCO)C2)c2ccccc21`: the inhibition was 50.3% (active).

On to `CCCN1CCN(CCCNC(=O)CCn2nc(-c3ccccc3)ccc2=O)CC1`, for which the inhibition is -12.2% (inactive).

`O=C(Cn1cnc2ccccc2c1=O)Nc1ccc2c(c1)OCCO2`: the inhibition was 52.9% (active).

Take `O=C1C=C(Nc2ccc(Cl)cc2)CC(c2ccco2)C1` (centres undefined): the inhibition was 5.8% (inactive).

Turning to `Cc1cc(C)cc(NC(=S)NCC2CCN(C(C)c3ccccc3)C2)c1` (centres undefined), the inhibition is -1.3% (inactive).

Regarding `Cc1nc([N+](=O)[O-])c(C(=O)OCc2ccccc2Br)n1C`, the inhibition was -9.7% (inactive).

In the case of `O=C(CSCc1ccccc1)N/N=C/c1ccc(OCC(=O)N2CCCCC2)cc1`, the inhibition was 2% (inactive).

For `COc1ccccc1/C=N/Nc1nncc2ccccc12`, the inhibition was -1.9% (inactive).

As for `CCOC(=O)C1CCN(C(=O)c2c(C)oc3c2C(=O)c2ccccc2C3=O)CC1`, the inhibition was 55.2% (active).

In the case of `CCCCCCn1c(=O)[nH]c2nc3cc(N)ccc3nc2c1=O`, the inhibition was 24% (inactive).

For the compound `O=C(C1CCCCC1)N1CCN(S(=O)(=O)c2ccc(Br)cc2)CC1`, the inhibition is 1.8% (inactive).

Consider `CCCCCCCSc1nnc(-c2ccccc2N)c(=O)[nH]1`, for which the inhibition is 13.6% (inactive).

Turning to `O=C(O)CNc1nc(Cl)ccc1[N+](=O)[O-]`, the inhibition was 13.4% (inactive).

Consider `COc1cc(/C=N/NC(=O)CC2(C)OCCCO2)ccc1OCc1ccccc1`, for which the inhibition is 2.4% (inactive).

For the compound `CCOc1cc(C)cc2oc(=O)cc(-c3ccccc3)c12`, the inhibition is 6.3% (inactive).

In the case of `O=C(CNc1cccc2ccccc12)N/N=C/c1ccc([N+](=O)[O-])cc1`, the inhibition was 18.1% (inactive).

In the case of `Cc1ccsc1C=Nc1ccc(O)cc1`, the inhibition was 45.3% (inactive).

As for `CN1CCN(c2ccc(Cl)cc2NC(=O)CCN2C(=O)c3ccccc3C2=O)CC1`, the inhibition is -10.2% (inactive).

For the compound `CCCCOc1ccc(C(=S)N2CCC(C(N)=O)CC2)cc1`, the inhibition was 9.1% (inactive).

On to `Cc1nc2ccc3[nH]snc3c2n1`, for which the inhibition was 2.6% (inactive).

For the compound `CC(=O)c1ccc2cccc3c2c1N=CN3C`, the inhibition is 55.2% (active).

For the compound `CNc1nc2[nH]c(=O)c3c(c2s1)OC(N)=C(C#N)C3c1ccccc1` (centres undefined), the inhibition is 52% (active).

For `CCOc1cc(N2CCCC2)ccc1[N+](=O)[O-]`, the inhibition was 53.4% (active).

In the case of `CC1(C)NC(=O)N(CC(O)COc2ccc(N3C(=O)c4ccccc4C3=O)cc2)C1=O` (centres undefined), the inhibition was 53% (active).

Consider `CCN1/C(=C/c2ccc3cc(C)ccc3[n+]2CC)Sc2ccccc21`, for which the inhibition is -14.4% (inactive).

Regarding `COc1ccc(C2=Nc3cccc4cccc(c34)N2)cc1`, the inhibition is 53.1% (active).

As for `Cc1ccc(OCCOc2cccc3ccc(C)nc23)c([N+](=O)[O-])c1`, the inhibition is 55% (active).

Take `Cn1ccnc1Sc1cc(NCCCO)c([N+](=O)[O-])c2nonc12`: the inhibition is 24.2% (inactive).

Take `N#CCC(=O)N/N=C/c1ccc(OC2CSC2)cc1`: the inhibition is 6.6% (inactive).

On to `CCOC(=O)/C(=C/c1c(C)n(C)c2ccc([N+](=O)[O-])cc12)C(C)=O`, for which the inhibition is 2.1% (inactive).

On to `COc1ccc(NC(=O)c2onc(C)c2Cl)cc1OC`, for which the inhibition was -15% (inactive).

As for `CC(C)c1cccc(C(C)C)c1NC(=O)COC(=O)c1ccc(OCC(=O)Nc2cccc(C(F)(F)F)c2)cc1`, the inhibition is 10.7% (inactive).

As for `CCCn1c(=O)c2ccccc2n2c(SCC(=O)Nc3cc(C)on3)nnc12`, the inhibition is 0% (inactive).

For the compound `COC(=O)c1ccc(N2CCOCC2)c(F)c1`, the inhibition was -3.2% (inactive).

Take `CC(C)Cc1nc2oc3c(N4CCN(CCO)CC4)ncnc3c2c2c1CCCC2`: the inhibition was 2% (inactive).

For the compound `CCOc1cc(/C=C2\N=C(SC)SC2=O)cc([N+](=O)[O-])c1OC(C)=O`, the inhibition was 35.6% (inactive).

As to `O=C(NC(=S)Nc1cnc2ccccc2c1)c1ccccc1`, the inhibition was 10.3% (inactive).

In the case of `O=C(NC1=NCCS1)c1cccc(S(=O)(=O)N2CCCCC2)c1`, the inhibition was 7.1% (inactive).

For `CC(C)N1C(=O)S/C(=C/c2ccc3c(c2)n(C)c(=O)n3C)C1=O`, the inhibition is 7.6% (inactive).

Consider `Cc1ccc(N=Cc2sccc2C)cc1C`, for which the inhibition is 8.8% (inactive).

Consider `O=C(CCc1ccc(S(=O)(=O)N2CCOCC2)cc1)N/N=C/c1cccc(O)c1`, for which the inhibition was -6.2% (inactive).

Turning to `CCOC(=O)C1CCCN(C(=S)NC2CCCCC2)C1` (centres undefined), the inhibition was 2.4% (inactive).

On to `Cc1nn(C)c(Oc2ccc(Cl)cc2)c1C(=O)Nc1ccc(F)cc1F`, for which the inhibition is 1.9% (inactive).

On to `CCNc1ccc2noc3c2c1C(=O)c1ccccc1-3`, for which the inhibition is 46% (inactive).

As for `COc1ccc(C2=NN(c3nc(C)cc(C)n3)C(=O)C2)cc1`, the inhibition is 51.6% (active).

Turning to `CC(CC(C)C(=O)Nc1ccccc1C(C)(C)C)C(=O)O` (centres undefined), the inhibition is -12.3% (inactive).

Regarding `CN1C(=O)c2ccccc2N(C)C1c1cccs1` (centres undefined), the inhibition is 10% (inactive).

As to `CCC(=O)Nc1ccc(S(=O)(=O)NCc2ccco2)cc1`, the inhibition was -9.3% (inactive).

For the compound `Cc1ccc(S(=O)(=O)N2CCCC2C(=O)Nc2nc3ccccc3s2)cc1` (centres undefined), the inhibition was 17.6% (inactive).

Turning to `CCOC(=O)c1c(-c2ccc(C)o2)csc1NC(=O)COC(=O)c1cccs1`, the inhibition is 16.6% (inactive).

For `CC(c1ccccc1)n1cc(C(=O)NCCN2CCOCC2)nn1` (centres undefined), the inhibition was -7.2% (inactive).

For `O=C(CCN1C(=O)c2cccnc2C1=O)NC1CCCCCC1`, the inhibition is 9.7% (inactive).

Consider `O=C(NC1CC1)C1=C[C@@H](c2ccc(Br)cc2)C[C@@H](OCCCCO)O1`, for which the inhibition was -2.7% (inactive).

As to `C/C=C/CSc1nc2c(c(=O)[nH]c(=O)n2C)n1Cc1ccc(C)cc1`, the inhibition is 14% (inactive).

With `CCOC(=O)Nc1ccc2c(c1)N(C(=O)OC)c1ccccc1CC2`, the inhibition was -3.2% (inactive).

Consider `CCOc1cccc(C=Nc2cc(C)cc(C)c2O)c1O`, for which the inhibition is 7% (inactive).

Take `CCN=c1scc(-c2cccs2)n1/N=C/c1cc(OC)ccc1O`: the inhibition was -21.1% (inactive).

For `COc1cccc(NC(=O)c2ccc(-c3ccccc3[N+](=O)[O-])o2)c1`, the inhibition was -0.2% (inactive).

For the compound `CN(C(=O)CSc1nnc(-c2ccc(F)cc2)c2ccccc12)C1CCS(=O)(=O)C1` (centres undefined), the inhibition was -14.8% (inactive).

For `CCCN(Cc1cc2ccc(C)cc2[nH]c1=O)C(=O)c1ccccn1`, the inhibition was 11% (inactive).

For `CCN(CC)c1ccc(NC(=S)NC(=O)Cc2ccccc2)cc1`, the inhibition is 50.1% (active).

Take `Cc1ccc(C(=O)NCc2ccco2)cc1S(=O)(=O)Nc1cccc(C)c1C`: the inhibition was 0.8% (inactive).

As to `N#CC1=C(N)C(C#N)(C#N)C(c2cccnc2)C2CCCC=C12` (centres undefined), the inhibition was 50.3% (active).

In the case of `CCN(CC)c1nc(-c2ccccn2)nc(-c2ccccc2)c1C#N`, the inhibition was -5.4% (inactive).

For the compound `Cc1nc(Nc2ccc(Cl)cc2)c2nnn(Cc3ccccc3)c2n1`, the inhibition was 3.1% (inactive).

As to `N#CC(C#N)=Cc1cccn1-c1ccc(S(N)(=O)=O)cc1`, the inhibition was 0% (inactive).

Regarding `COc1ccc(/C(N)=N/OC(=O)COc2ccccc2Cl)cc1`, the inhibition was 6.3% (inactive).

In the case of `Cc1ccccc1NC(=S)N1CCCC1`, the inhibition is 52.6% (active).

As to `NC(=O)c1c(NC(=O)c2cc3ccccc3o2)sc2c1CCC2`, the inhibition was 2.2% (inactive).

As for `CC[n+]1ccc(/C=C/c2ccc(N(C)C)cc2)c2ccccc21`, the inhibition was -4.8% (inactive).

With `N#C/C(=C\c1ccc(N2CCOCC2)cc1)c1ccccc1`, the inhibition was 2.5% (inactive).

`CC1=C(C#N)C(=O)NC(=O)/C1=C/c1ccc(-c2ccc(S(N)(=O)=O)cc2)o1`: the inhibition was 18.1% (inactive).

On to `Cc1ccc2nc(N3CCCCC3)c(C=O)c(=O)n2c1`, for which the inhibition is -6.8% (inactive).

With `CC1CCN(S(=O)(=O)c2cccc(C(=O)NCc3ccco3)c2)CC1`, the inhibition is -3.8% (inactive).

Consider `N#CCn1c2ccccc2c2nc3ccccc3nc21`, for which the inhibition is 55.3% (active).

Consider `COCCN(CCOC)Cc1c(O)ccc2c3c(c(=O)oc12)CCC3`, for which the inhibition is 50.9% (active).

In the case of `O=C(NCCc1ccccc1)c1ccccc1F`, the inhibition was 8.3% (inactive).

Consider `O=C(C1=C[C@H](c2ccc(C(F)(F)F)cc2)C[C@H](OCCCCO)O1)N1CCOCC1`, for which the inhibition was -0.7% (inactive).

Turning to `CC(=O)c1cccc(NC(=O)CCS(=O)(=O)c2cccc3nsnc23)c1`, the inhibition is -33.5% (inactive).

Consider `COc1ccccc1Nc1ccc(N)cc1`, for which the inhibition was 23.2% (inactive).

In the case of `COc1cc(-c2nc3ccccn3c2/N=C/c2cccc(OC)c2O)ccc1O`, the inhibition is 61.6% (active).

For the compound `O=c1c2ccccc2nc(-c2ccccc2Cl)n1O`, the inhibition is -7.6% (inactive).

With `CN=c1scc(-c2cccs2)n1/N=C/c1ccccc1O`, the inhibition is 14.7% (inactive).

In the case of `COCCCNC(=O)c1c(N)n(-c2ccc(S(N)(=O)=O)cc2)c2nc3ccccc3nc12`, the inhibition was 38.7% (inactive).

As for `C=CCNC(=S)Nc1ccccc1`, the inhibition is 9% (inactive).
